# Results: PubChem BioAssay
# Inconclusive results are not listed. Active and inactive are the calls of the source. Rule as the data show it, unless noted: active = inhibition above about 80%; inactive = the rest.
# Tests used:
# [1] = growth inhibition of DIPG glioma cells, dose response, cell-based, SU-DIPG-XVII, MIPE5.0, CellTiter-Glo, qHTS (AID 1347060; cut-off not given, nearly all actives have AC50 up to about 26 µM;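 as to AC50: cells exposed to compound for 48 hours before viability readout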); details: SU-DIPG-XVII viability, CellTiter-Glo ATP luminescence
# [2] = growth inhibition of DIPG glioma cells, dose response, cell-based, SU-DIPG-XIII, MIPE5.0, CellTiter-Glo, qHTS (AID 1347064; cut-off not given, nearly all actives have AC50 up to about 23 µM;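 as to AC50: cells exposed to compound for 48 hours before the viability read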); details: SU-DIPG-XIII viability, CellTiter-Glo ATP luminescence
# [3] = viability loss in pontine glioma line – cell-based, SU-DIPG-XXV, MIPE5.0, CellTiter-Glo, qHTS, dose response (AID 1347065; cut-off not given, nearly all actives have AC50 up to about 26 µM;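 also: cells exposed to compound for 48 hours before ATP readout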); details: CellTiter-Glo ATP luminescence
# [4] = JHH-DIPG-1 glioma cell viability, MIPE5.0 library, CellTiter-Glo luminescence, qHTS (AID 1347067; cut-off not given, nearly all actives have AC50 up to about 26 µM;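 also: cells exposed to compound for 48 hours before readout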); details: JHH-DIPG-1 glioma viability, CellTiter-Glo ATP luminescence
# [5] = SU-DIPG-XXV glioma cell viability, MIPE5.0 library, qHTS (AID 1347068; cut-off not given, nearly all actives have IC50 up to about 30 µM;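 as to IC50: cells exposed to compound for 48 hours before viability readout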)
# [6] = sensitizers of A549 cells to miR-34 induction, primary screen, imaging, A549 dox-inducible miR-34, nuclei and caspase counts (AID 1347080;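 active = compounds whose cell count with miR-34 switched on is under 0.7 times the count with it off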); details: A549 miR-34 inducible, Hoechst nuclei count, 48 h
# [7] = survival rescue of mitochondrial mutant cells in low glucose, primary screen, MELAS cybrids, Rieske KO mouse fibroblasts, CellTiter-Glo (AID 1508586;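 active = mean z-score across replicates of 1.96 or higher in either the MELAS or the Rieske mutant cell line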;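 also: z relative to plate mean and SD of compound and empty wells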)
# [8] = LFS_MB_P medulloblastoma growth inhibition, cell-based, chromothripsis tumors, cisplatin or BGB combos (AID 1671449); details: LFS_MB_P medulloblastoma cells;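 also: cells exposed for 96 hours; 0% = vehicle DMSO and 100% = killing by high DMSO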
# [9] = HDN33 neuroblastoma growth inhibition, cell-based, chromothripsis tumors, cisplatin or BGB combos (AID 1671450); details: HDN33 neuroblastoma cells, stronger effect = higher value;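 also: cells exposed to compound for four days; 0% = vehicle DMSO and 100% = cell killing by high DMSO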
# [10] = ICB984 medulloblastoma cell growth inhibition, synergistic combos for chromothripsis tumors, cisplatin or BGB combos (AID 1671451; call rule not given here;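 also: cells exposed for 96 hours before readout; 0% = vehicle DMSO and 100% = killing by high DMSO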); details: ICB984 medulloblastoma cells, drug combinations, stronger effect = higher value
# [11] = LFS_MB_1R medulloblastoma cell growth inhibition, synergistic combos for chromothripsis tumors, cisplatin or BGB combos (AID 1671452); details: LFS_MB_1R medulloblastoma cells, stronger effect = higher value;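 also: cells exposed for 96 hours before readout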
# [12] = HTB85 osteosarcoma cell growth inhibition, synergistic combos for chromothripsis tumors, BGB or cisplatin IC20 combos (AID 1671453); details: HTB85 osteosarcoma cells, drug combinations, stronger effect = higher value;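 also: cells exposed for 96 hours before readout; 0% = vehicle DMSO and 100% = high DMSO killing control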
# [13] = CRL2098 osteosarcoma cell growth inhibition, synergistic combos for chromothripsis tumors, BGB or cisplatin IC20 combos (AID 1671454); details: CRL2098 osteosarcoma cells, drug combinations, stronger effect = higher value;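 also: cells exposed for 96 h before readout; 0% = vehicle DMSO and 100% = killing by high DMSO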
# [14] = HD-MB03 medulloblastoma cell growth inhibition, synergistic combos for chromothripsis tumors, BGB or cisplatin IC20 combos (AID 1671455; in the data active = inhibition above about 83%;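 also: 0% = vehicle DMSO and 100% = high DMSO as cytotoxic control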); details: HD-MB03 medulloblastoma cells, stronger effect = higher value
# [15] = UWB1.289 ovarian carcinoma cell growth inhibition, synergistic combos for chromothripsis tumors, BGB or cisplatin combos (AID 1671456); details: UWB1.289 ovarian carcinoma cells, stronger effect = higher value;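 also: cells exposed to compound for four days; 0% = vehicle DMSO and 100% = killing by high DMSO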
# [16] = MDA-MB-436 breast carcinoma cell growth inhibition, synergistic combos for chromothripsis tumors, BGB or cisplatin combos (AID 1671458; call rule not given here;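 also: cells exposed for 96 hours; 0% = vehicle DMSO and 100% = killing by high DMSO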); details: MDA-MB-436 breast carcinoma growth inhibition, drug combinations, stronger effect = higher value
# [17] = growth inhibition of BT084 medulloblastoma cells, cell-based, ICGC_MB145, cisplatin and BGB IC40 combos (AID 1671461); details: drug combinations, stronger effect = higher value;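 also: cells exposed to drugs for 96 hours; 0% = vehicle DMSO and 100% = high DMSO full killing control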
# [18] = growth inhibition of RCMB18 medulloblastoma cells, cell-based, cisplatin and BGB IC40 combos (AID 1671462); details: stronger effect = higher value;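 also: cells exposed to compound for four days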
# [19] = growth inhibition of CRL1545 osteosarcoma cells, cell-based, cisplatin and BGB IC20 combos (AID 1671464); details: stronger effect = higher value;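 also: cells exposed to compound for 96 hours before readout; 0% = vehicle DMSO and 100% = high DMSO killing control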
# [20] = at 0.5 µM, stronger effect = higher value
# [21] = measured here: combination with BGB IC20, at 0.005 µM
# [22] = measured here: combination with BGB IC40, at 0.005 µM
# [23] = measured here: combination with BGB IC40, at 0.05 µM
# [24] = measured here: combination with cisplatin, at 0.5 µM, stronger effect = higher value
# [25] = measured here: combination with cisplatin, at 5 µM, stronger effect = higher value
# [26] = measured here: with BGB IC20 combination, at 0.5 µM
# [27] = measured here: with cisplatin IC20 combination, at 0.5 µM
# [28] = measured here: 5 uM single agent, at 5 µM
# [29] = measured here: combination with cisplatin, at 0.5 µM
# [30] = measured here: combination with cisplatin, at 5 µM
# [31] = measured here: with BGB IC20, at 0.5 µM
# [32] = measured here: with BGB IC20, at 5 µM
# [33] = measured here: with cisplatin IC20, at 0.5 µM
# [34] = measured here: with cisplatin IC20, at 5 µM
# [35] = measured here: combination with BGB at IC20, at 0.5 µM
# [36] = measured here: combination with cisplatin at IC20, at 0.5 µM
# [37] = measured here: combo with BGB at IC20, at 0.5 µM
# [38] = measured here: combo with cisplatin at IC20, at 0.5 µM
# [39] = measured here: inhibition with BGB combination, at 0.05 µM
# [40] = measured here: inhibition with cisplatin combination, at 0.05 µM
# [41] = measured here: BGB combination, at 0.5 µM
# [42] = measured here: BGB combination, at 5 µM
# [43] = measured here: cisplatin combination, at 0.5 µM
# [44] = measured here: cisplatin combination, at 5 µM
# [45] = cisplatin combination, at 0.5 µM
# [46] = measured here: BGB IC40 combination 0.05 uM, at 0.05 µM
# [47] = measured here: BGB IC40 combination, at 0.05 µM
structure (smiles),measurement,setting,value
CC(=O)Nc1ccc(C(=O)Nc2ccccc2N)cc1,AC50,[1],13.2 µM (active)
same,AC50,[2],9.34 µM (active)
same,AC50,[3],9.34 µM (active)
same,AC50,[4],10.5 µM (active)
same,IC50,[5],10.5 µM (active)
same,fold change,"[6]; stronger effect = lower value, cell number ratio, induced over uninduced",0.986 (inactive)
same,fold change,[6]; measured here: relative caspase fold change +Dox/-Dox,1.15
same,cell count,"[6]; measured here: total cells with miR-34 induction, stronger effect = lower value",4760
same,cell count,[6]; measured here: total cells without miR-34 induction,4820
same,z-score,"[7]; MELAS cybrid survival, CellTiter-Glo 48 h, stronger effect = higher value",-0.168 (inactive)
same,z-score,"[7]; Rieske KO mouse fibroblast survival, CellTiter-Glo 72 h",-0.712
same,inhibition,[8]; [20],88.2% (active)
same,inhibition,[8]; [21],-32.9%
same,inhibition,[8]; [22],90.3%
same,inhibition,[8]; [23],-22.7%
same,inhibition,[8]; [24],113%
same,inhibition,[8]; [25],85.2%
same,inhibition,"[9]; BGB combo, at 5 µM",47.2%
same,inhibition,[9]; at 0.5 µM,8.49% (inactive)
same,inhibition,"[9]; cisplatin combo, at 5 µM",53.7%
same,inhibition,[9]; [26],4.99%
same,inhibition,[9]; [27],18.6%
same,inhibition,"[9]; single agent, at 5 µM",41.8%
same,inhibition,"[10]; BGB IC20 combo, at 0.005 µM",-11.5%
same,inhibition,"[10]; BGB IC40 combo, at 0.005 µM",-4.35%
same,inhibition,"[10]; BGB IC40 combo, at 0.05 µM",23.2%
same,inhibition,[10]; at 0.5 µM,-24.7% (inactive)
same,inhibition,"[10]; cisplatin combo, at 0.05 µM",19.5%
same,inhibition,"[10]; cisplatin combo, at 0.5 µM",-38.2%
same,inhibition,"[10]; cisplatin combo, at 5 µM",-5.64%
same,inhibition,[10]; [28],-13.9%
same,inhibition,[11]; at 0.5 µM,-13.9% (inactive)
same,inhibition,[11]; [23],-36.6%
same,inhibition,[11]; [29],-17.4%
same,inhibition,[11]; [30],75.4%
same,inhibition,[12]; at 0.5 µM,3.06% (inactive)
same,inhibition,[12]; [31],23.1%
same,inhibition,[12]; [32],53.4%
same,inhibition,[12]; [33],-11.1%
same,inhibition,[12]; [34],56.6%
same,inhibition,"[12]; single agent, at 5 µM",37.1%
same,inhibition,[13]; at 0.5 µM,-31.5% (inactive)
same,inhibition,[13]; [35],-48.1%
same,inhibition,[13]; [36],-8.49%
same,inhibition,[14]; at 0.5 µM,-2.82% (inactive)
same,inhibition,[14]; [37],-7.4%
same,inhibition,[14]; [38],-4.11%
same,inhibition,[15]; at 0.5 µM,0.73% (inactive)
same,inhibition,[15]; [39],-12.2%
same,inhibition,[15]; [40],-6.67%
same,inhibition,[16]; at 0.5 µM,-2.64% (inactive)
same,inhibition,[16]; [41],6.02%
same,inhibition,[16]; [42],12.4%
same,inhibition,[16]; [43],-26.9%
same,inhibition,[16]; [44],14.4%
same,inhibition,[17]; at 0.5 µM,25.3% (inactive)
same,inhibition,[17]; [45],14.2%
same,inhibition,"[17]; cisplatin combination, at 5 µM",63.9%
same,inhibition,[17]; [46],-33.4%
same,inhibition,"[17]; single agent, at 5 µM",40.7%
same,inhibition,[18]; at 0.5 µM,16.2% (inactive)
same,inhibition,"[18]; cisplatin combo, at 5 µM",82.6%
same,inhibition,[18]; [47],-4.7%
same,inhibition,[18]; [29],20.8%
same,inhibition,"[18]; single agent, at 5 µM",47.6%
same,inhibition,[19]; at 0.5 µM,35.2% (inactive)
same,inhibition,[19]; [26],11.6%
same,inhibition,[19]; [27],46.2%
same,inhibition,"[19]; single agent, at 0.05 µM",-7.31%
same,inhibition,"[19]; single agent, at 5 µM",44%
N=C1CCCN1Cc1[nH]c(=O)[nH]c(=O)c1Cl,outcome,[1],inactive
same,outcome,[2],inactive
same,outcome,[3],inactive
same,outcome,[4],inactive
same,outcome,[5],inactive
same,inhibition,[8]; [20],-20% (inactive)
same,inhibition,[8]; [21],7.99%
same,inhibition,[8]; [22],-21.4%
same,inhibition,[8]; [23],-6.35%
same,inhibition,[8]; [24],-51.5%
same,inhibition,[8]; [25],0.237%
same,inhibition,"[9]; BGB combo, at 5 µM",-2.48%
same,inhibition,[9]; at 0.5 µM,2.44% (inactive)
same,inhibition,"[9]; cisplatin combo, at 5 µM",22.1%
same,inhibition,[9]; [26],3.45%
same,inhibition,[9]; [27],3.39%
same,inhibition,"[9]; single agent, at 5 µM",-10.2%
same,inhibition,"[10]; BGB IC20 combo, at 0.005 µM",12.8%
same,inhibition,"[10]; BGB IC40 combo, at 0.005 µM",-11.6%
same,inhibition,"[10]; BGB IC40 combo, at 0.05 µM",-8.96%
same,inhibition,[10]; at 0.5 µM,-1.56% (inactive)
same,inhibition,"[10]; cisplatin combo, at 0.05 µM",-12%
same,inhibition,"[10]; cisplatin combo, at 0.5 µM",11.2%
same,inhibition,"[10]; cisplatin combo, at 5 µM",-26.7%
same,inhibition,[10]; [28],-22.7%
same,inhibition,[11]; at 0.5 µM,-12.8% (inactive)
same,inhibition,[11]; [23],8.6%
same,inhibition,[11]; [29],-12.6%
same,inhibition,[11]; [30],-5.77%
same,inhibition,[12]; at 0.5 µM,8.24% (inactive)
same,inhibition,[12]; [31],11.6%
same,inhibition,[12]; [32],59.6%
same,inhibition,[12]; [33],-6.26%
same,inhibition,[12]; [34],-29%
same,inhibition,"[12]; single agent, at 5 µM",-1.22%
same,inhibition,[13]; at 0.5 µM,2.27% (inactive)
same,inhibition,[13]; [35],3.71%
same,inhibition,[13]; [36],0.594%
same,inhibition,[14]; at 0.5 µM,-9.24% (inactive)
same,inhibition,[14]; [37],-10.8%
same,inhibition,[14]; [38],-6.6%
same,inhibition,[15]; at 0.5 µM,19.4% (inactive)
same,inhibition,[15]; [39],-16.6%
same,inhibition,[15]; [40],-2.8%
same,inhibition,[16]; at 0.5 µM,-5.08% (inactive)
same,inhibition,[16]; [41],3%
same,inhibition,[16]; [42],-6.4%
same,inhibition,[16]; [43],-14.7%
same,inhibition,[16]; [44],-27%
same,inhibition,[17]; at 0.5 µM,-23.1% (inactive)
same,inhibition,[17]; [45],-17.8%
same,inhibition,"[17]; cisplatin combination, at 5 µM",-5.35%
same,inhibition,[17]; [46],-15.9%
same,inhibition,"[17]; single agent, at 5 µM",-9.51%
same,inhibition,[18]; at 0.5 µM,3.14% (inactive)
same,inhibition,"[18]; cisplatin combo, at 5 µM",-11.8%
same,inhibition,[18]; [47],22%
same,inhibition,[18]; [29],1.1%
same,inhibition,"[18]; single agent, at 5 µM",-5.54%
same,inhibition,[19]; at 0.5 µM,26.4% (inactive)
same,inhibition,[19]; [26],22.4%
same,inhibition,[19]; [27],26.7%
same,inhibition,"[19]; single agent, at 0.05 µM",12.9%
same,inhibition,"[19]; single agent, at 5 µM",25.1%
